Source: PubChem BioAssay (NCATS)
Inconclusive results are not listed. Entries that show only a call come without a potency. Active and inactive are the calls of the source. The call rests on the fitted dose curve; in most records, active means well fitted inhibition curve with a large enough effect; inconclusive means small, poorly fitted or top-dose-only effect; inactive means flat fitted curve, though single readings scatter.

Biological target: Calcium and integrin-binding protein 1 (Homo sapiens) (UniProt Q99828)
Sequence (Q99828 whole entry, looked up): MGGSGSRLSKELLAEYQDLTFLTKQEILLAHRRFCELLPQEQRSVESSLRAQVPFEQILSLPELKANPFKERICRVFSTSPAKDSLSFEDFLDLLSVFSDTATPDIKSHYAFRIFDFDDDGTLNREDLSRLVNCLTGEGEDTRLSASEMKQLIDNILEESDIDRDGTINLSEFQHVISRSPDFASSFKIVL
Assay: Primary qHTS for Identification of Calcium Integrin Binding Protein 1 (CIB1) Competitor (AID 1508620);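 further: GST tagged CIB1 binding a fluorescein labelled alphaIIb integrin peptide tracer; top concentration of the series differs between compounds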
Conditions: CIB1-GST / FITC-alphaIIb peptide fluorescence polarization; series mostly up to 114 µM
Method in brief: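 Fluorescence polarization competition: CIB1-GST (1 uM final) preincubated with compound 15 min at room temperature, then FITC-labeled alphaIIb peptide (100 nM final) added for another 15 min. Polarization read at Ex 480/Em 540.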

SMILES | Potency
Cc1ccc(OCCn2c3c(c4ccccc42)CCN(C(=O)C2CCCCC2)C3)cc1 | inactive
Clc1cccc(-c2ccc3ncnc(NCc4cccnc4)c3c2)c1 | inactive
COc1ccc(C(=O)N(Cc2ccco2)Cc2ccco2)c(O)c1 | inactive
Cc1cnc(-c2ccccc2C2COC2)nc1NCc1ccc(-c2cccnc2)cc1 | inactive
CC(C)(C)OC(=O)NCCOCCOCCOCCn1ncc2c1CCCC2NC(=O)c1ccccn1 (configuration not stated) | inactive
CC(=O)c1ccc(NC(=O)Nc2nnc(-c3ccncc3)s2)cc1 | inactive
O=C(Nc1ccc(Cl)nc1)Nc1nnc(-c2ccncc2)s1 | inactive
O=C(Nc1ccc(Oc2ccccc2)cc1)Nc1nnc(-c2ccncc2)s1 | inactive
O=S1(=O)N=C(Oc2ccccc2Br)c2ccccc21 | inactive
O=C1CCCC2=C1C(c1[nH]ncc1Cl)N=C(Nc1ccn[nH]1)N2 (configuration not stated) | inactive
CCOc1ccc(CCNC(=O)c2cc3ccccc3n2Cc2cc(C)cc(C)n2)cc1OCC | inactive
COc1ccc(C2Nc3ccccc3C(=O)N2Cc2ccc(-c3ccccc3)cc2)cc1COc1ccc(NC(C)=O)cc1 (configuration not stated) | inactive
CC(=O)NC(c1cc(F)c2cccnc2c1O)C(C)C (configuration not stated) | inactive
CC(=O)N1CCN(C(=O)COC(=O)c2ccc([S+](C)(=O)[O-])c([N+](=O)[O-])c2)CC1 | inactive
CS(=O)(=O)N1CCN(c2nc(-c3ccc(Br)cc3)cs2)CC1 | inactive
COc1cccc(-n2cnc3cc(C(=O)N4CCCCC4)ccc32)c1 | inactive
O=C(Nc1nc2cc(C(F)(F)F)ccc2s1)c1ccc(-c2cccc([N+](=O)[O-])c2)o1 | inactive
